This is part of a sample that, as a whole, favours compounds with a hit. Of some 83,000 tested, about 20% had one in any assay.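 Single-concentration screen, 48 h exposure, 96-well plates. Endpoint: percent growth. Below 10 = active.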 Unmarked numbers belong to inactive results. Activity calls are given as the source filed them.
Legend:
Test in all cases: NCI-60 one-dose screen, 48 h (100 = growth as untreated, 0 = no growth, -100 = all killed)
Details in all cases: 10 µM unless noted
DU-145 prostate = tested on: DU-145 prostate
K-562 leukemia = tested on: K-562 leukemia
MALME-3M melanoma = tested on: MALME-3M melanoma
MDA-MB-231 breast = tested on: MDA-MB-231 breast
RXF 393 renal = tested on: RXF 393 renal
SF-268 CNS = tested on: SF-268 CNS
SF-295 CNS = tested on: SF-295 CNS
SF-539 CNS = tested on: SF-539 CNS
UACC-257 melanoma = tested on: UACC-257 melanoma
M14 melanoma = tested on: M14 melanoma

| Structure (SMILES) | growth (DU-145 prostate) | growth (K-562 leukemia) | growth (MALME-3M melanoma) | growth (MDA-MB-231 breast) | growth (RXF 393 renal) | growth (SF-268 CNS) | growth (SF-295 CNS) | growth (SF-539 CNS) | growth (UACC-257 melanoma) | growth (M14 melanoma) |
| --- | --- | --- | --- | --- | --- | --- | --- | --- | --- | --- |
| COc1ccc(C(c2cc(OC)c(OC)c(OC)c2)N2CCCC2)cc1 (stereo not given) | 103% | 25.3% | 85.3% | 80.8% | 103% | 84.3% | 69.7% | 95.7% | 74.6% | 60.1% |
| COc1ccc(Nc2ncc(C(N)=O)c(NCCCNC(=O)C3CCC3)n2)cc1 | 77.3% | 39.5% | 95.2% | 26.5% | 17% | 80.9% | 75.7% | 14.3% | 112% | 67.7% |
| COc1ccc(C2=CN3CC=CCC3CC2=O)cc1 (stereo not given) | 100% | 105% | 116% | 98.3% | 100% | 101% | 104% | 104% | 71.6% | 99.5% |
| CCCCCCOC(=O)CC1=C(C)/C(=C/c2[nH]c(-c3ccc[nH]3)cc2OC)N=C1C | 5.68% (active) | -33.6% (active) | -74% (active) | -50.7% (active) | -56.1% (active) | -20.8% (active) | -60.4% (active) | -71.3% (active) | -63.9% (active) | -86.2% (active) |
| C=C(CO)[C@@H]1CC[C@]2(COC3CCCCO3)CC[C@]3(C)[C@H](CC[C@@H]4[C@@]5(C)C=C(C=O)C(=O)C(C)(C)[C@@H]5CC[C@]43C)[C@@H]12 (stereo not given in full) | -98% (active) | -60.7% (active) | -78.4% (active) | -58.4% (active) | -86.2% (active) | -83.2% (active) | -89.5% (active) | -90.1% (active) | -64.4% (active) | -65.5% (active) |
| FC(F)(F)c1[nH]ncc1-c1nc2c(N3CCCCC3)cc3[nH]ncc3c2c2c1CCCC2 | 10.2% | 14.1% | 0.904% (active) | 3.41% (active) | -92% (active) | -11.7% (active) | 7.04% (active) | -72.2% (active) | 0.68% (active) | 2% (active) |
| COc1cc(C(=O)/C=C/c2c(-c3cccs3)nc3ccccn23)cc(OC)c1OC | 3.29% (active) | 25.7% | 33.9% | 24.7% | 2.35% (active) | 21% | -29.7% (active) | -27% (active) | 29.9% | 11.7% |
| CC(=O)Nc1c(Cl)cc(Cl)c2c1Cc1cc([N+](=O)[O-])ccc1-2 | 104% | 90.2% | 107% | 83.6% | 85.3% | 95.5% | 113% | 61.1% | 107% | 100% |
| COC(=O)c1c2c(c(C)[n+]([O-])c1C)C(=O)C=CC2=O | -78.6% (active) | 10.5% | -87.8% (active) | 0.888% (active) | -76.2% (active) | -0.514% (active) | 19% | -98.2% (active) | -80.8% (active) | -82.8% (active) |
| CCCCCSB(SCCCCC)c1ccccc1 | 108% | 112% | 101% | 105% | 109% | 98.2% | 105% | 106% | 94.4% | 102% |
| Cc1nc2sc(C(=O)Nc3ccccc3)c(N)c2cc1C(=O)/C=C/c1ccccc1 | 1.91% (active) | 12% | 50.1% | -9.1% (active) | -74.8% (active) | 0.182% (active) | 18.1% | -27% (active) | 54.2% | 11.1% |
| CCCCCCCC/C=C\CCCCCCCCOc1ccccc1CC(=O)NCC[N+]1(C)CCCCC1 | 67.1% | 36.3% | 69.8% | 59.8% | 28.6% | 39.2% | 97.4% | 95.1% | 61.5% | 65.5% |
| COc1ccc(NC(=O)c2cccc(C3CCc4c(cc(OC)c(OC)c4OC)O3)c2)cc1 (stereo not given) | 63.2% | 6.79% (active) | 41.7% | 31% | 53% | 50.2% | 23.9% | 18.9% | 46.5% | 28.2% |
| C#Cc1cccc(Oc2ccc(NC(=O)CCl)cc2)c1 | 72% [8.25 µM] | 7.79% [8.25 µM] (active) | 21.3% [8.25 µM] | 41.1% [8.25 µM] | 62.6% [8.25 µM] | 49.5% [8.25 µM] | 85.5% [8.25 µM] | 47% [8.25 µM] | 75.8% [8.25 µM] | 24.6% [8.25 µM] |
| CCOc1ccc(NC(=O)c2cc(OC)c(OC)c(OC)c2)cc1 | 54% | 17% | 38.2% | 62.7% | 39.8% | 47.6% | 26.2% | 23.5% | 50.1% | 16.5% |
| CC1(C)CC[C@]2(C(=O)N3CCOCC3)CC[C@]3(C)C(=CC[C@@H]4[C@@]5(C)C/C(=C/c6ccncc6)C(=O)C(C)(C)[C@@H]5CC[C@]43C)[C@@H]2C1 | 21.7% | 6.99% (active) | -19.7% (active) | 33.9% | -36.8% (active) | 48.6% | 25.4% | -7.46% (active) | 14.8% | -8.66% (active) |
| CCN(CC)CCCNCc1cc(-c2ccccc2)nc2cc(Cl)ccc12 | 78.3% | -17.3% (active) | -66.4% (active) | 22.1% | 77.2% | 38.2% | 79.9% | 40.4% | -76.8% (active) | -95.3% (active) |
| C[C@@H]1O[C@@H](O[C@@H]2C[C@H](c3ccc4c(c3O)C(=O)C3=C(C4=O)[C@@]4(O)C(=O)C[C@](C)(O)C[C@@]4(O)C=C3)O[C@H](C)[C@H]2O)C[C@H](O)[C@@H]1O | 104% | 91.3% | 90.7% | 102% | 106% | 91.1% | 108% | 101% | 101% | 98.4% |
| C=CCOC(=O)C1=C(C)NC(=O)NC1c1c(Cl)n(C)c2ccccc12 (stereo not given) | 107% | 106% | 105% | 96% | 100% | 95.4% | 99.4% | 93.5% | 99.4% | 95.3% |
| COc1cc2c3c(n(CCCCNCCCn4c5c(c6cc(OC)c(OC)cc6c4=O)C(=O)c4cc6c(cc4-5)OCO6)c(=O)c2cc1OC)-c1cc2c(cc1C3=O)OCO2 | 99.1% | 85.7% | 81.8% | 90.4% | 107% | 89.5% | 99.9% | 92.8% | 94.8% | 96.3% |
| O=C(CCC(=O)c1nc2ncccc2[nH]1)NN1C(=O)CSC1c1ccc(Cl)cc1 (stereo not given) | 103% | 98.2% | 93% | 98% | 103% | 91.2% | 108% | 103% | 105% | 98% |
| COC(=O)c1c2c(n3ccc(C)cc13)C(=O)c1ccccc1C2=O | 75.2% | 60.8% | 62.2% | 77.9% | 75.9% | 74.9% | 67.6% | 94.8% | 72.4% | 63.5% |
| Cc1[nH]c(C(=O)Nc2ccc(C(N)=O)cc2NC(C)C)c(Cl)c1Cl | 100% | 85.8% | 94.4% | 90.1% | 94.7% | 86.5% | 100% | 92.8% | 96.2% | 87.6% |
| Cc1cc(F)ccc1S(=O)(=O)Nc1cc(-c2c(O)ccc3ccccc23)c(O)c2ccccc12 | 41.7% | 14.8% | 15.3% | 22.7% | 27.1% | 34.9% | 41.8% | 6.5% (active) | 30.2% | 18.2% |
| CC[C@]12C=CCN3CC[C@@]4(c5ccc(OC)cc5N(C)[C@H]4[C@@](O)(C(=O)OC)[C@@H]1OC(=O)CCCN1CCOCC1)[C@@H]32 | 106% | 100% | 110% | 115% | 114% | 98.6% | 104% | 106% | 104% | 103% |
| Cc1ccccc1CNc1c2ccccc2nc2ccccc12 | 30.6% | 5.04% (active) | 15.2% | 39.9% | 7.78% (active) | 42.9% | 29.5% | 3.3% (active) | 32.7% | 13.1% |

From PubChem BioAssay (NCI)
